The source of these data is PMC7819943, “Rice protein-binding microarrays: a tool to detect cis-acting elements near promoter regions in rice”.

Over roughly 68,000 sequences, “fluorescence intensity (a.u.)” has its median near 9,100; the highest 2% begin near 16,000. The sample as a whole holds a higher share of the highest values than the screen did.

OsWRKY34, sequence (Q0JBA9 entry or part of it): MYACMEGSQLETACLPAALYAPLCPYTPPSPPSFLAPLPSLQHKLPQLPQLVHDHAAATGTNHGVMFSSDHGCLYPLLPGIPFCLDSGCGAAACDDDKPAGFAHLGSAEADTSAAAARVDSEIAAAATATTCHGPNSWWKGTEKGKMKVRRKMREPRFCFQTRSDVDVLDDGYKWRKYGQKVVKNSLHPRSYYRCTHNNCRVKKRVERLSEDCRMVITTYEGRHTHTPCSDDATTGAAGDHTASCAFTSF

The assay addresses OsWRKY34 (Oryza sativa, UniProt Q0JBA9 1-250). Description: protein-binding microarray (RPBM); PBS, 2% BSA, 51.3 ng/ul salmon testes DNA, 50 uM zinc acetate, 200 nM TF, 25 C, 1 h; high values mean tight binding. The conditions noted are these: protein: recombinant; tags: N-terminal polyhistidine and DsRed monomer fusion (pET32a); label: CyDye5-dUTP incorporated in the synthesized complementary strand; 3' TTTTT single-stranded linker to array surface; dsDNA, one strand shown. The essentials: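 A custom Agilent array was converted to double-stranded form by primer extension with Cy5-dUTP and blocked with 2% BSA. Protein at 200 nM in PBS with 2% BSA, salmon testes DNA and 50 µM zinc acetate was applied for 1 h at 25 °C, followed by washing. The proteins were polyhistidine–DsRed N-terminal fusions of transcription factors, expressed in E. coli BL21-CodonPlus and Ni–NTA-purified. The binding signal is per-feature fluorescence intensity (arbitrary units) from an Axon 4000B scanner.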
In the case of “TTTTGCCATCTGGTAATCCCTCTACCACCAACAGCTACAACGGAGTCACCTAGTGCAG”, the binding signal was 9220 fluorescence intensity (a.u.).

“CTCTCGTGGTGTGGTGTGGACAAGAAAGGAAGGAAAGATGCGGAGTCACCTAGTGCAG”: the binding signal was 8700 fluorescence intensity (a.u.).

Regarding “GGGGTGGGGTTGGCGGCGACGCGGGCGAGGCCGAGGAGGACGGAGTCACCTAGTGCAG”, the binding signal is 13400 fluorescence intensity (a.u.).

“GCTAATAAGTGCTTACATTGTTTTGGATGATCACCAGCAACGGAGTCACCTAGTGCAG”: the binding signal was 8080 fluorescence intensity (a.u.).

Consider “TCGTTAACTTTTTAATAAACGTTTGACCTTTCGTCTTATTCGGAGTCACCTAGTGCAG”, for which the binding signal was 10200 fluorescence intensity (a.u.).

On to “CGTCTTGTCTTGGCGTATGTTGGCTTGTATGTTGTTCCGTCGGAGTCACCTAGTGCAG”, for which the binding signal was 10500 fluorescence intensity (a.u.).

With “TAGAGGGATGGGCTATTAAGTGTTTTATTTGGTTGGGAGACGGAGTCACCTAGTGCAG”, the binding signal is 15200 fluorescence intensity (a.u.).

For the sequence “AAGGACCCGTTCTATCTGGTTTTGCGGTTGAAGGATAGAACGGAGTCACCTAGTGCAG”, the binding signal is 28000 fluorescence intensity (a.u.).

Consider “CTCACCGCGCCGCTCACCTCCTCAAGACCACCACCCACCACGGAGTCACCTAGTGCAG”, for which the binding signal is 9730 fluorescence intensity (a.u.).

With “AACCTCTACTGCTCCATATATTTTCTTTCTGTCAGCCCATCGGAGTCACCTAGTGCAG”, the binding signal was 11200 fluorescence intensity (a.u.).

On to “TAGGAGGTGGCGGCCGGTGGTGGCGGATCCGGCGGCGGGGCGGAGTCACCTAGTGCAG”, for which the binding signal is 8840 fluorescence intensity (a.u.).

As to “CCTTTTGTTTTTGGGGCTTGTAGTTTTTGGAAATTTGGGGCGGAGTCACCTAGTGCAG”, the binding signal was 18300 fluorescence intensity (a.u.).

With “GTGGGGATGGAGGCGTCGTCGGGGTCGTCGTAGAGGTGGGCGGAGTCACCTAGTGCAG”, the binding signal was 9240 fluorescence intensity (a.u.).

“TTAATACTTACTACTTGTCTGCTTTGAGTTTTTTGTTTAACGGAGTCACCTAGTGCAG”: the binding signal is 9060 fluorescence intensity (a.u.).

As to “CTCTCTCATCTGATTCTTGCGTTTTTCCTGTGGTCCAATCCGGAGTCACCTAGTGCAG”, the binding signal was 12000 fluorescence intensity (a.u.).

On to “GGTGGGCTATAAATATAGTTGGGGAGGGGAGGGAAGACCCCGGAGTCACCTAGTGCAG”, for which the binding signal is 16700 fluorescence intensity (a.u.).

In the case of “TTTGGGGCGCGGGTGGGTGGCTGGGTGCGCGTCGATCGTGCGGAGTCACCTAGTGCAG”, the binding signal was 10900 fluorescence intensity (a.u.).

On to “CTTTTTATTACCGGTGTTTCGCTTTGGACCACCCTTCAACCGGAGTCACCTAGTGCAG”, for which the binding signal was 9170 fluorescence intensity (a.u.).

With “ATAAACATTGACTCGCCGGAGTAGTTTTGAAACGTTTGACCGGAGTCACCTAGTGCAG”, the binding signal was 9180 fluorescence intensity (a.u.).

On to “TCGTTGATTTTTGACATGATGTTTGACCATTCTTATTATTCGGAGTCACCTAGTGCAG”, for which the binding signal was 9750 fluorescence intensity (a.u.).

As for “TTCCTCCGTCTGCGTGCCGGCTTCTGTCTTCCTCCGCGCGCGGAGTCACCTAGTGCAG”, the binding signal was 17300 fluorescence intensity (a.u.).

Take “TCGTTTCAAAATACTTGACACCGTTGACTTTTTAGTACGTCGGAGTCACCTAGTGCAG”: the binding signal was 23300 fluorescence intensity (a.u.).

As for “CCGCTCCGTTTTGTGTCGTTTTGTGTATTTTCTCCACTCACGGAGTCACCTAGTGCAG”, the binding signal was 17400 fluorescence intensity (a.u.).

Turning to “CAATTTTAGTTCAATCTTGGGTGTTTTCGCATGGTTCTCTCGGAGTCACCTAGTGCAG”, the binding signal was 8180 fluorescence intensity (a.u.).

“TGCTGCTACTACATGTGGTGTGGGTGGTATGGTAGGGCCCCGGAGTCACCTAGTGCAG”: the binding signal is 9060 fluorescence intensity (a.u.).

With “TAGCTACCTAAGCTTAGCTCACATTCTTCTCGCTTTCTCACGGAGTCACCTAGTGCAG”, the binding signal was 12000 fluorescence intensity (a.u.).

For the sequence “TATATATTGTTTTTTTTTACGTTGTTGGTTCCGGATGTGACGGAGTCACCTAGTGCAG”, the binding signal is 9930 fluorescence intensity (a.u.).

With “GCCTTCTCCATCTCTCTGCTTCTTTTGTTTGTTTTTCTTTCGGAGTCACCTAGTGCAG”, the binding signal is 13000 fluorescence intensity (a.u.).

“GCTTCGTTGGCTCCGTGAAACTGTCTCTCTCTCCCAACTCCGGAGTCACCTAGTGCAG”: the binding signal is 8030 fluorescence intensity (a.u.).

On to “CCCATTCTTTCACTTTTGACCTTTTTTTATCATTTTGTTTCGGAGTCACCTAGTGCAG”, for which the binding signal is 9510 fluorescence intensity (a.u.).

For the sequence “TCGCTCTCGTTGGATTCGGTTTGGTTTGGTTTGGGCCATGCGGAGTCACCTAGTGCAG”, the binding signal was 18700 fluorescence intensity (a.u.).

For the sequence “TTGACGCCGTTGACTTTTCTAAACATATTTGACTATTCGTCGGAGTCACCTAGTGCAG”, the binding signal is 22300 fluorescence intensity (a.u.).

For “AGTCTGGATTCTTGGAGGTCAACTTTGGTCAACGGTGGGGCGGAGTCACCTAGTGCAG”, the binding signal is 14200 fluorescence intensity (a.u.).

On to “ACTTTTTTAAATATGTTTGACCGTTCGTTTTATTCAAAAACGGAGTCACCTAGTGCAG”, for which the binding signal is 8320 fluorescence intensity (a.u.).

Consider “GATCTCTTGCAGCTGCGCATCTGTGCATGCATCCACACTACGGAGTCACCTAGTGCAG”, for which the binding signal is 9260 fluorescence intensity (a.u.).

“CGGGTGGGGATGGGCTGGATCTGGATTGATTGGGAGTGTTCGGAGTCACCTAGTGCAG”: the binding signal was 15200 fluorescence intensity (a.u.).

As for “GAAAAATTGTCCCTTTTTATTTGGGAGGGGAGGGAGGAGGCGGAGTCACCTAGTGCAG”, the binding signal was 17100 fluorescence intensity (a.u.).

On to “AACTTCTTGCATGTGCCTTTTTTATCATCTGCATATATTTCGGAGTCACCTAGTGCAG”, for which the binding signal was 10300 fluorescence intensity (a.u.).

Take “TTCTGAATGTGATTGAATTAATTGGACTTGCGTTGACCTTCGGAGTCACCTAGTGCAG”: the binding signal is 11700 fluorescence intensity (a.u.).

On to “TTTTTCTCGGTAATTTTGTGATTGGTCTACTCCTACAAAACGGAGTCACCTAGTGCAG”, for which the binding signal is 8290 fluorescence intensity (a.u.).

For the sequence “CGTTCCTTGGTATTCTCCCTCGTGGTGTAAATGTACGTATCGGAGTCACCTAGTGCAG”, the binding signal was 9740 fluorescence intensity (a.u.).

On to “GTAGGGGCGGGAGGGGAGGCGTGGTGGCGCCGGGCCGGCGCGGAGTCACCTAGTGCAG”, for which the binding signal is 14900 fluorescence intensity (a.u.).

For “TGTAGCTTACTGCTTTGGTTTGGGCTGGTTGTGGATTGGACGGAGTCACCTAGTGCAG”, the binding signal is 11900 fluorescence intensity (a.u.).
